Screening results as filed in PubChem BioAssay.
UCHL1 block = inhibitors of human UCHL1 deubiquitinase. Ubiquitin carboxyl-terminal hydrolase isozyme L1 (Homo sapiens), P09936. purified UCHL1, Ub-rhodamine cleavage fluorescence. inhibition, % at 20 µM. actives 0.2% (n = 47,000)
Target sequence (P09936 whole entry, looked up): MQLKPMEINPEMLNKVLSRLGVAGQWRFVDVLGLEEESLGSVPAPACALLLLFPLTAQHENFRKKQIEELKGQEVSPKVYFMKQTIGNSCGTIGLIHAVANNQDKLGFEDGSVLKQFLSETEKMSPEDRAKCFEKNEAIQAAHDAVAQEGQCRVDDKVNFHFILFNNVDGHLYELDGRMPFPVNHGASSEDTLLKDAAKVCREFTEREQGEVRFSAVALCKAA
USP10 inh = inhibitors of human USP10 deubiquitinase | Ubiquitin carboxyl-terminal hydrolase 10 (Homo sapiens), Q14694 | purified USP10, Ub-rhodamine fluorescence, 60 min | inhibition, % at 20 µM | actives 1.1% (n = 47,000)
OTUD3 inh = inhibitors of human OTUD3 deubiquitinase; AID 1645858, 2021; OTU domain-containing protein 3 (Homo sapiens), Q5T2D3; actives 0.7% (n = 47,000); inhibition, % at 25 µM; purified OTUD3, Ub-rhodamine fluorescence, 2 h
USP7 inh = inhibitors of human USP7 deubiquitinase. Ubiquitin carboxyl-terminal hydrolase 7 (Homo sapiens), Q93009. purified USP7, Ub-rhodamine cleavage fluorescence. inhibition, % at 20 µM. actives 0.3% (n = 47,000). AID 1645854, 2021
USP8 inh = inhibitors of human USP8 deubiquitinase | Ubiquitin carboxyl-terminal hydrolase 8 (Homo sapiens), P40818 | purified USP8, Ub-rhodamine cleavage fluorescence, 30 min | inhibition, % at 20 µM | actives 4.2% (n = 47,000)
* hit, by the source's call. Compounds with a hit are over-represented: about 5% of the library has one in this group of screens. Cut-off read from the data, not from the text of the source: active = inhibition above about 30%; inactive = the rest.

SMILES	UCHL1 block	USP10 inh	OTUD3 inh	USP7 inh	USP8 inh
CN1[C@@H](CCC(=O)N2CCCC2)CNC(=O)[C@@H]2[C@H]1CCN2Cc1ccccc1	4	2	16	-1	22
Cc1cc(C(=O)N2CCCCC2)c2c(=O)n(Cc3cccc(C#N)c3)c(=O)n(C)c2n1	-4	-1	-1	-10	-4
COc1cc(=O)n2c(c1C(=O)NCc1ccc(SC)cc1)CCCC2	1	0	-4	-2	-5
O=C(COc1cccc(-n2cnnn2)c1)Nc1ccc2c(c1)OCCO2	2	-1	3	1	11
CC(OC(=O)c1ccc(N2CCCC2=O)cc1)C(=O)Nc1ccc2c(c1)OCO2 (stereo not drawn)	0	0	-5	3	56*
Cc1ccc(NC(=O)C2CCN(c3nc4nc[nH]c(=O)c4s3)CC2)cc1F	0	-8	-26	6	39*
CCC(C)c1ccc(NC(=O)CN(C=C2NC(=O)c3ccccc3N2)CC)cc1 (stereo not drawn)	3	4	-2	-1	1
CCOc1ccc(NC(=O)Cn2c(=O)n(CCC(=O)NCc3ccccc3OC)c(=O)c3ccccc32)cc1	1	34*	19	12	32*
CC(=O)c1ccc(N2CCN(C(=O)C3c4ccccc4C(=O)N(C)C3c3cccs3)CC2)cc1 (stereo not drawn)	-4	0	0	-5	6
COc1ccc(N2CCN(Cc3cc(=O)oc4cc(OC)ccc34)CC2)cc1	-1	-1	-7	0	-17
O=C(CNC1Cc2ccccc2C1)Nc1ccccc1N1CCOCC1	3	2	2	1	46*
O=C(Cn1c(=O)n(Cc2ccc3c(c2)OCO3)c(=O)c2ncccc21)c1ccccc1	-4	0	2	0	-7
COc1ccc(NC(=O)Cn2cc(C(=O)c3ccc(Cl)cc3)c(=O)c3cc(F)ccc32)cc1	6	53*	15	25	16
c1coc(-c2nc3ccccc3c3nnc(SCc4ccc5nonc5c4)n23)c1	5	1	-4	10	7
COc1cc(OCC(=O)NC(C)C)cc2c1C(=O)O[C@@H](C)CCCC(=O)CCCCC2	0	-3	11	3	1
CCN1C(=O)c2c(C(=O)Nc3ccc(C)cc3)ncn2CC1(C)C(=O)NC1CCCC1 (stereo not drawn)	-1	5	0	0	-1
CCOC(=O)c1ccc(NC(=O)Cn2c(=O)n(CC(=O)NCc3ccco3)c(=O)c3ccccc32)cc1	0	35*	17	-3	11
Cc1ccc(C(=O)O)cc1NC(=O)C(Sc1cccc(NC(=O)c2cccc(Cl)c2)c1)c1ccccc1 (stereo not drawn)	4	34*	29	-25	40*
Brc1ccc(C2(c3nc(Cc4ccccc4)no3)CCOCC2)cc1	-4	1	4	-9	-1
Cc1ccc(-c2cc(-c3ccc(F)cc3)[nH]c(=O)c2C#N)cc1	1	19	-2	9	9
COc1cc(C2CCN(C(=O)c3ccc(Cl)cc3)CC2)on1	0	0	10	-4	1
O=c1c(S(=O)(=O)c2cc(F)cc(F)c2)c[nH]c2cc(Cl)ccc12	8	22	4	26	80*
Cc1nn(-c2ccccc2)c2[nH]c(=O)c(CNCc3ccco3)cc12	0	-2	-2	4	-5
CN(C)c1ccc(NC(=O)COC(=O)C2(c3ccc(F)cc3)CCCC2)cc1	5	2	-10	5	72*
CSc1ccccc1NC(=O)CCCn1nc([N+](=O)[O-])cc1C	1	2	5	-3	2
SMILES	UCHL1 block	USP10 inh	OTUD3 inh	USP7 inh	USP8 inh
O=C(CSc1nccn1-c1cccc(C(=O)Nc2ccccc2)c1)Nc1ccccc1F	0	5	-9	13	51*
Cc1ccc(C)c(Nc2nc3c(S(=O)(=O)c4ccccc4)nnn3c3ccccc23)c1	3	4	10	7	39*
O=C(NCCN1CCCC1)C1CCCN(c2nc3ccccc3[nH]2)C1 (stereo not drawn)	2	0	7	2	0
O=C(Cn1cnc(-c2ccccc2)cc1=O)Nc1ccc(Oc2ccccc2)cc1	3	20	14	16	46*
Cn1cc(S(=O)(=O)Nc2cnn(Cc3cccc(Cl)c3)c2)cn1	6	4	12	-3	77*
O=C(COc1ccc(Cl)cc1)Nc1noc(-c2cccs2)n1	8	12	0	21	85*
Cc1cccc(OCC(=O)Nc2ccc3c(c2)NC(=O)C(C)O3)c1 (stereo not drawn)	7	16	5	9	35*
COc1ccc(Cl)cc1NC(=O)C1[C@@H]2C(=O)N(Cc3ccc4c(c3)OCO4)C(=O)[C@@H]2[C@H]2c3ccccc3C=CN12 (stereo partly drawn)	-155	-5	14	-114	72*
COc1cc(O)c2c(=O)oc3c(O)c(OC)cc(C)c3c2c1	-3	4	-9	-1	3
Cn1cc2nc(SCC(=O)Nc3ccc(Cl)cc3F)n(CC3CC3)c(=O)c2n1	-1	1	-4	-14	32*
Cc1noc(-c2nn(C)c3c2CN(C(=O)C(C)Oc2cccc(Cl)c2)CC3)n1 (stereo not drawn)	-3	-2	-1	-7	-1
COc1ccc(Cc2nc(-c3ccc4nncn4c3)no2)c(Cl)c1	1	-2	1	-1	7
COc1ccc(C)cc1NCC(=O)Nc1ncc(Cl)c(C)c1Cl	-9	-5	-10	-12	36*
Cn1c(=O)c2c(-c3ccccc3)n(CCO)cc2n(C)c1=O	-1	-1	0	0	-116
Cc1c(O)cc(O)cc1O	-155	-11	48*	-138	-332
CC1CCCN(CC2CCN(C(=O)NCc3ccccc3)CC2)C1 (stereo not drawn)	0	-4	2	0	4
Cn1cc(C(=O)Nc2cccnc2)c2nn(-c3ccccc3)c(=O)c-2c1	2	3	12	7	31*
COc1ccc(OC)c(CC(=O)NC2CC3(CCOCC3)Oc3ccccc32)c1 (stereo not drawn)	3	1	10	-1	11
Cc1ccn2cc(-c3ccc(NC(=O)Cc4ccccc4)cc3)nc2n1	0	5	11	4	-3
O=C(Nc1ccc(NS(=O)(=O)c2ccc3c4c(cccc24)CC3)cc1)c1ccccc1	0	-4	2	3	43*
CN1c2ccccc2CN(CC(N)=O)CC1Cc1ccccc1 (stereo not drawn)	-162	-10	-239	-170	-241
Cc1ccc(-c2nc(-c3ccc(=O)[nH]c3)no2)cc1F	-1	-4	-19	-1	1
COc1ccc(N2C(=O)[C@@H]3[C@H]4c5ccccc5C=CN4C(C(=O)Nc4ccc5c(c4)OCO5)[C@@H]3C2=O)cc1 (stereo partly drawn)	-144	-7	-35	-155	87*
Nc1ccc(NC(=O)c2cc3c(s2)CCC3)cc1[N+](=O)[O-]	4	11	5	12	57*
